Assay outcomes as filed in PubChem BioAssay.
This is a sample that favours compounds with a hit; in the whole collection about 6.8% have one here.
Spn MK inh: S. pneumoniae MK inhibitors, primary screen, biochemical, PK/LDH-coupled NADH absorbance. inhibition, % at 10 µM. purified MK, PK/LDH-coupled NADH absorbance 340 nm. mevalonate kinase [Streptococcus pneumoniae D39]. 65,000 compounds, 0.48% hits;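 active = ranked among the strongest by inhibition in the single 10 µM screen, a fixed top-ranked set picked for dose follow-up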
NADH coupling: inhibitors of PK/LDH coupling enzymes, profiling panel, artefact control, biochemical, MLSMR library; coupled PK/LDH NADH assays, four targets; IC50, µM (titrated, usually from 10 µM), without a hit: top-dose inhibition; 65,000 compounds, 0.02% hits; AID 774, 2007;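 active = single-dose screening hits from any of four coupled enzyme assays that gave an IC50 when retested across doses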;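 also: the DPM-DC format reads NADH fluorescence rather than 340 nm absorbance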
Autofluor 339: intrinsic fluorescence of library compounds, ex339/em460 – biochemical, MLSMR library, data from DPM-DC assay, artefact control, profiling panel; fluorescence fold increase at 10 µM; compound autofluorescence, ex339/em460 nm, NADH buffer; stronger effect = higher value; 1 = no-compound wells, NADH background; 65,000 compounds, 5.5% hits;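 active = at 10 µM, mean starting fluorescence two-fold or more over control wells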;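 also: signal is the first read of a kinetic run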
DPM-DC inhibit: S. pneumoniae DPM-DC inhibitors, primary screen, biochemical, PK/LDH-coupled NADH fluorescence. 65,000 compounds, 0.49% hits. diphosphomevalonate decarboxylase (Streptococcus pneumoniae D39). AID 556, 2006. purified DPM-DC. calls only at 10 µM;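 active = the 320 compounds with the highest percent inhibition in the single-dose primary screen, excluding strongly autofluorescent ones, cut at about 32% in these data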;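 also: kinetic rate of NADH fluorescence loss reporting ADP formed by the decarboxylase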
Spn PMK inh: S. pneumoniae PMK inhibitors, primary screen, biochemical, mevalonate pathway, pilot trial included; phosphomevalonate kinase (Streptococcus pneumoniae D39); purified PMK, PK/LDH-coupled NADH absorbance 340 nm; inhibition, % at 10 µM; 65,000 compounds, 0.49% hits;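 active = top-ranked compounds by inhibition in the single 10 µM screen, taking a fixed number of the strongest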;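 also: 0% = full reaction with DMSO carrier and 100% = background rate without enzyme reaction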
Abs 340nm: compound light absorbance at 340 nm, profiling panel, artefact control, biochemical, MLSMR library, data from PS, PMK, MK assays; compound absorbance at 340 nm, fold over control; fold change at 10 µM; 65,000 tested, under 10 active; AID 708, 2007;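 active = at 10 µM dose, initial 340 nm absorbance at least 2 fold that of control wells; inactive = change under 2 fold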;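 also: initial absorbance extrapolated from kinetic A340 decline of NADH oxidation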
The depositor's hits bear a star.

Screening O=C(CCN1C(=O)c2ccccc2S1(=O)=O)Nc1nc2c(s1)CCCC2 returned Spn MK inh 6.0, NADH coupling 3.0%, Autofluor 339 1.1, DPM-DC inhibit inactive, Spn PMK inh 4.0 and Abs 340nm 1.06.
For O=C(Nc1cnn(C23CC4CC(CC(C4)C2)C3)c1)c1cnn2c(C(F)(F)F)cc(-c3ccco3)nc12 the results were Spn MK inh 12.0, NADH coupling 4.0%, Autofluor 339 1.08, DPM-DC inhibit inactive, Spn PMK inh 6.0 and Abs 340nm 1.02.
CCC1(C)Cc2nc3sc(C(=O)O)c(N)c3cc2CO1 (configuration not stated) was read as Spn MK inh 4.0, NADH coupling 1.0%, Autofluor 339 1.09, DPM-DC inhibit inactive, Spn PMK inh 0.0 and Abs 340nm 1.05.
Screening CCOc1ccc2[nH]c(=O)c(CN(C(=O)N3CCOCC3)C3CC3)cc2c1 returned Spn MK inh 0.0, NADH coupling 7.0%, Autofluor 339 3.77*, Spn PMK inh 14.0 and Abs 340nm 1.06.
`CCN(CC)c1cccc(OC2=NS(=O)(=O)c3ccccc32)c1` gave Spn MK inh 7.0, NADH coupling 6.0%, Autofluor 339 1.11, DPM-DC inhibit inactive, Spn PMK inh 11.0 and Abs 340nm 1.02.
For Nc1c(C(=O)NCC2CCCO2)c2nc3ccccc3nc2n1-c1ccccc1 (configuration not stated) the results were Spn MK inh 0.0, NADH coupling 8.0%, Autofluor 339 4.93*, Spn PMK inh 15.0 and Abs 340nm 1.06.
`CCC(C)NC(=O)C1CCN(c2nc(C)cc(C)n2)CC1` (configuration not stated) gave Spn MK inh 0.0, NADH coupling 8.0%, Autofluor 339 1.43, DPM-DC inhibit inactive, Spn PMK inh 19.0 and Abs 340nm 0.99.
For CC(C)c1nc2oc3c(NCc4ccccn4)ncnc3c2c2c1COC(C)(C)C2 the results were Spn MK inh 12.0, NADH coupling 20.0%, Autofluor 339 2.99*, DPM-DC inhibit active, Spn PMK inh 14.0 and Abs 340nm 1.
CC(=O)N1CSCC1C(=O)N1CCN(c2ccc(N3CCOCC3)nn2)CC1 (configuration not stated) was read as Spn MK inh 10.0, NADH coupling 12.0%, Autofluor 339 2.13*, Spn PMK inh 13.0 and Abs 340nm 0.99.
O=C1c2ccccc2N2C(=O)c3ccccc3C2N1Cc1ccco1 (configuration not stated) was read as Spn MK inh 6.0, NADH coupling 3.0%, Autofluor 339 1.12, DPM-DC inhibit inactive, Spn PMK inh 0.0 and Abs 340nm 1.02.
For Cc1cccc(NC(=O)c2cc(NC(=O)c3ccco3)ccc2N2CCCCC2)c1 the results were Spn MK inh 6.0, NADH coupling 3.0%, Autofluor 339 3.01*, Spn PMK inh 12.0 and Abs 340nm 1.01.
`O=C(c1cccc(S(=O)(=O)N2CCCC2)c1)c1nnc(-c2ccncc2)o1` gave Spn MK inh 9.0, NADH coupling 8.0%, Autofluor 339 1.04, DPM-DC inhibit inactive, Spn PMK inh 15.0 and Abs 340nm 0.99.
Screening Cc1cc(C)c2oc(-c3ccc(Cl)c(NC(=O)c4ccc(C#N)cc4F)c3)nc2c1 returned Spn MK inh 9.0, NADH coupling 7.0%, Autofluor 339 3.97*, Spn PMK inh 5.0 and Abs 340nm 1.14.
Cc1nn(-c2ccccc2)c2nc(-c3ccncc3)cc(C(=O)NCc3ccco3)c12 was read as Spn MK inh 0.0, NADH coupling 11.0%, Autofluor 339 1.75, DPM-DC inhibit inactive, Spn PMK inh 14.0 and Abs 340nm 1.07.
Screening COCCNC(=O)c1ccc2c(c1)NC(=O)CS2 returned Spn MK inh 8.0, NADH coupling 12.0%, Autofluor 339 1.03, DPM-DC inhibit inactive, Spn PMK inh 27.0* and Abs 340nm 1.
For Cc1nc2oc3c(NCC4CCCO4)ncnc3c2c2c1COC(C)(C)C2 (configuration not stated) the results were Spn MK inh 0.0, NADH coupling 12.0%, Autofluor 339 2.14*, DPM-DC inhibit active, Spn PMK inh 2.0 and Abs 340nm 1.03.
`N#Cc1cc2c(nc1SCc1nc3ccccc3[nH]1)CCC2` gave Spn MK inh 10.0, NADH coupling 16.0%, Autofluor 339 2.07*, DPM-DC inhibit inactive, Spn PMK inh 13.0 and Abs 340nm 1.02.
CC(=O)NC1(c2cccc(F)c2)CCN(C(=O)Nc2ccc(C#N)cc2)CC1 was read as Spn MK inh 16.0, NADH coupling 6.0%, Autofluor 339 1.13, DPM-DC inhibit inactive, Spn PMK inh 2.0 and Abs 340nm 1.04.
COc1ccc2[nH]c(=O)c(CN(Cc3ccco3)Cc3nnnn3Cc3ccccc3)cc2c1 was read as Spn MK inh 9.0, NADH coupling 7.0%, Autofluor 339 2.26*, DPM-DC inhibit inactive, Spn PMK inh 5.0 and Abs 340nm 1.05.
O=C(NCC1CCCO1)c1ccc2c(=O)n(CCc3ccccc3)c(=O)[nH]c2c1 (configuration not stated) was read as Spn MK inh 4.0, NADH coupling 9.0%, Autofluor 339 1.39, DPM-DC inhibit inactive, Spn PMK inh 20.0 and Abs 340nm 1.06.
COc1ccc(C(=O)N2CCN=C2SCc2cccnc2)cc1OC was read as Spn MK inh 8.0, NADH coupling 3.0%, Autofluor 339 1.1, DPM-DC inhibit inactive, Spn PMK inh 0.0 and Abs 340nm 1.01.
Screening CCOC(=O)c1c(NC(=O)c2cccs2)sc(C)c1CC returned Spn MK inh 4.0, NADH coupling 2.0%, Autofluor 339 2.21*, Spn PMK inh 0.0 and Abs 340nm 1.1.
For COc1ccccc1-c1c(C)oc2c(CN3CCN(CCO)CC3)c(O)ccc2c1=O the results were Spn MK inh 2.0, NADH coupling 1.0%, Autofluor 339 3.92*, Spn PMK inh 0.0 and Abs 340nm 1.13.
For COc1ccc(OC)c(C(O)c2coc3ccc(O)c(CN4CCOCC4)c23)c1 (configuration not stated) the results were Spn MK inh 11.0, NADH coupling 4.0%, Autofluor 339 1.08, DPM-DC inhibit inactive, Spn PMK inh 0.0 and Abs 340nm 1.01.
CC(C)CC(=O)NCC(C)NC(=O)CC(C)C (configuration not stated) was read as Spn MK inh 8.0, NADH coupling 17.0%, Autofluor 339 1.2, DPM-DC inhibit active, Spn PMK inh 10.0 and Abs 340nm 1.01.
CCc1cc2c(=O)c(-c3nc4ccccc4[nH]3)coc2c(CN2CCCC(C)C2)c1O (configuration not stated) was read as Spn MK inh 9.0, NADH coupling 8.0%, Autofluor 339 1.15, DPM-DC inhibit inactive, Spn PMK inh 14.0 and Abs 340nm 1.05.
